High-throughput results as filed in PubChem BioAssay.
Gli-Sufu block: Gli-Sufu pathway antagonists, primary screen, luciferase luminescence, Sufu-KO-LIGHT cells, uHTS; Sufu-KO-LIGHT fibroblasts, Gli luciferase reporter luminescence; inhibition, % at 5 µM; 340,000 compounds, 0.74% hits;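 active means inhibition above about 55%, limit read from the data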;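 further: 0% = DMSO-treated cells and 100% = wells with medium but no cells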
Jurkat NFkB inh: inhibitors of induced NF-kB luciferase reporter, primary screen, TCR NF-kB activation inhibitor project, cell-based, luminescence, uHTS; Jurkat, PMA/ionomycin-induced NF-kB luciferase reporter; inhibition, % at 4 µM; 330,000 compounds, 0.53% hits; AID 435003, 2010; in the data active means inhibition above about 50%
KLF5 inhibitor: KLF5 expression inhibitors, primary screen, DLD-1 cells, luminescence | inhibition, % at 5 µM | DLD-1 KLF5 promoter-luciferase reporter | 290,000 compounds, 0.23% hits;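 active means inhibition above a per-plate limit of that plate's mean compound inhibition plus 3 SD, cut at about 60% in these data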;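 further: 0% = DMSO wells and 100% = LY294002 at 200 µM; higher means less KLF5 promoter-driven luciferase light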
697 NFkB inh: inhibitors of PMA/ionomycin-induced NF-kB reporter, 697 cells, primary screen, B-cell NF-kB inhibitor project, cell-based, luminescence, uHTS; 697 B-cell NF-kB luciferase reporter, 16 h; inhibition, % at 4 µM; 330,000 compounds, 0.33% hits; AID 435022, 2010; in the data active means inhibition above about 35%
aSyn 5UTR inh: MLPCN primary screen, SNCA 5' untranslated region. alpha-synuclein 5'UTR reporter, inhibitor activity. inhibition, % (tested at 7.5 µM). 300,000 compounds, 0.82% hits. AID 1813, 2009; in the data active means inhibition above about 60%;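 further: H4 neuroglioblastoma cells stably carrying SNCA 5'UTR luciferase fusion; 0% = DMSO wells and 100% = positive control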
Mdm2-MdmX inh: inhibitors of human Mdm2-MdmX association, primary screen, cell-based, luminescence, split luciferase, SaOS-2, uHTS; 330,000 compounds, 3% hits; inhibition, % at 8 µM; AID 485346, 2010; SaOS-2 split-luciferase Mdm2/MdmX complementation;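 active means inhibition of at least 50% at 8 µM in the primary screen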
Target sequence (O15151 whole entry, looked up): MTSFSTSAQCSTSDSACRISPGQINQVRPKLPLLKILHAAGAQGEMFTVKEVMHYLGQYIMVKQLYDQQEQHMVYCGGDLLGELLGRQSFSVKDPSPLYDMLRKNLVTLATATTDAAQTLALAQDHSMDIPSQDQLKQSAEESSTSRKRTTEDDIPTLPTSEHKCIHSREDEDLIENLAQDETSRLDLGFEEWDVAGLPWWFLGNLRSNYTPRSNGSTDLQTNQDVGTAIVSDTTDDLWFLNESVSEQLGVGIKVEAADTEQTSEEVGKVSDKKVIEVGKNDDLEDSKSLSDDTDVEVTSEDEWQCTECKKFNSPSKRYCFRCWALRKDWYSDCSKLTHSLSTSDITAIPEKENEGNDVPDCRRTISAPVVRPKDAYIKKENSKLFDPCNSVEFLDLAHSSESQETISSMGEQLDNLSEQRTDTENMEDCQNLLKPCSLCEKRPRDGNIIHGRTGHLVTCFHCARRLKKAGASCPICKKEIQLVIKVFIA
Target sequence (Q00987 whole entry, looked up): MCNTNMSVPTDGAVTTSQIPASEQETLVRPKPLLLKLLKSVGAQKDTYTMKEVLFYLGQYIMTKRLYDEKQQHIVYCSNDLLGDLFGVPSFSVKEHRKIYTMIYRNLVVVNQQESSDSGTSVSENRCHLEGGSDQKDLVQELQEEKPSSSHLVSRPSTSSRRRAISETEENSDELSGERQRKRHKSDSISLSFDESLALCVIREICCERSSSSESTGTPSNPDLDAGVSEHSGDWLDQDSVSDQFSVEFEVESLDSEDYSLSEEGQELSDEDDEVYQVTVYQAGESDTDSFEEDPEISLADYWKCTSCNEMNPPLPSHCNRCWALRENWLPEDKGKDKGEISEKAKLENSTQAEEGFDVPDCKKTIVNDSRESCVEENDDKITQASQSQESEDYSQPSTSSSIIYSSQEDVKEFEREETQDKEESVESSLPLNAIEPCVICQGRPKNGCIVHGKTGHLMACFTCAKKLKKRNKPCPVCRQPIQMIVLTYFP
697 NFkB conf: PMA/ionomycin-induced NF-kB reporter inhibitors, 697 retest, confirmation, B-cell NF-kB inhibitor project, cell-based, luminescence, single concentration. 697 B-cell NF-kB luciferase, 16 h. 2,000 compounds, 35% hits. AID 449746, 2010. inhibition, % at 4 µM. shares compounds with 697 NFkB inh; in the data active means inhibition mostly above about 28%, no sharp cut-off; inactive means mostly below about 22%
Active calls of the source: *; . = not tested or not shown. Shown are actives, neighbours in structure and some others; about 4.1% of the full set was active somewhere.

SMILES	Gli-Sufu block	Jurkat NFkB inh	KLF5 inhibitor	697 NFkB inh	aSyn 5UTR inh	Mdm2-MdmX inh	697 NFkB conf
CCOc1ccc(CCNC(=O)c2cccc(C#N)c2)cc1OCC	6.5	1.6	-10.4	7.2	25.1	17.7	.
N#Cc1c(N)nc2c(c1-c1ccccc1)CCC2	6.3	-8.1	4.1	-21.6	-8.8	28.9	.
Cc1ccc(S(=O)(=O)N(C)C)cc1NC(=O)COC(=O)c1ccc2ccccc2n1	-0.5	17.3	.	20.4	.	11.0	.
COc1ccc(-c2c[n+](CC(=O)c3cccs3)c3n2CCC3)cc1	5.5	13.3	-8.0	-5.3	-10.7	34.7	.
O=C(CN1C(=O)NC2(CCCCCCC2)C1=O)Nc1cccc(Br)c1	-15.2	-8.5	.	-2.7	.	24.8	.
Cn1ncc(Cl)c1C(=O)N/N=C/c1cc2c(cc1[N+](=O)[O-])OCO2	-18.1	-8.3	-1.6	11.4	-3.8	-11.2	.
COC(=O)[C@@]12OC[C@]34[C@H]([C@@H](O)[C@@H]1O)[C@@]1(C)C(=O)C(O[C@@H]5OC(CO)[C@@H](O)[C@@H](O)[C@@H]5O)=C[C@@H](C)[C@@H]1C[C@H]3OC(=O)[C@H](OC(=O)/C=C(\C)C(C)(C)OC(C)=O)[C@@H]24 (stereo not given in full)	5.5	27.8	.	44.4*	.	21.2	80.2*
CCOC(=O)c1sc2nc(C)nc(SC(C)C(=O)NC3CC3)c2c1C (stereo not given)	7.3	-16.0	.	-5.5	.	-2.2	.
COc1ccc(NC(=O)c2cc(-c3ccccn3)nc3ccccc23)cc1S(=O)(=O)N(C)C	0.7	18.2	.	39.2*	.	49.0	46.2*
COc1ccc(/C=C2\SC(=S)N(CCC(=O)Nc3ccc(O)cc3)C2=O)cc1	-0.9	-2.0	-50.5	47.5*	-12.5	17.2	37.5*
CCN(CC)CCOC(=O)c1ccc(NC(=O)CCCN2C(=O)S/C(=C/c3ccc(OC)cc3)C2=S)cc1	45.7	-13.0	46.2	52.3*	96.5*	48.1	60.2*
O=C(/C=C/Nc1ccc(F)cc1Br)c1ccccc1	-18.7	-47.3	-103.4	-343.5	69.7*	19.8	-124.0
Cc1ccc(-c2nc(N)n(C(=O)c3ccco3)n2)cc1	3.6	-19.7	2.5	36.4*	-29.1	28.6	-11.8
Cc1cccc(C(=O)N2CCNC(=O)C2CC(=O)Nc2cccc(Cl)c2)c1 (stereo not given)	-0.7	-5.2	-41.4	-7.9	2.0	18.7	.
COc1ccc(NC(=O)COC(=O)CNS(=O)(=O)/C=C/c2ccccc2)cc1OC	17.3	-9.7	.	0.7	.	0.4	.
CC(=O)c1c(C)[nH]c(C(=O)OCCOc2ccccc2)c1C	-77.2	-141.4	-62.6	-253.4	66.8*	-10.8	-401.7
COc1ccc2nc3oc(C(=O)N4CCN(c5ccccc5F)CC4)cc3cc2c1	0.8	0.1	-1.8	-11.8	-5.6	16.3	.
CCOC(=O)N1CCN(Cc2ccccn2)CC1	.	-7.8	-10.5	1.1	-12.2	-19.1	.
COCCn1c(-c2ccc(C)cc2)nc2c(c(=O)c3ccccc3n2C)c1=O	2.5	.	.	.	.	.	.
Cc1cc(Nc2ccccc2N2CCOCC2)n2ncnc2n1	4.8	3.6	1.1	35.4*	1.0	25.3	24.5
Clc1ccc(/C=N/N2CCN(Cc3ccccc3Cl)CC2)cc1	6.1	5.3	2.9	-6.2	4.5	2.5	.
COCCn1c(-c2ccc(Cl)cc2Cl)nc2c(c(=O)c3ccccc3n2C)c1=O	17.0	25.2	13.9	41.0*	40.9	30.1	13.7
COc1ccc(C(=O)Nc2cc(C)nn2-c2cccc(F)c2)cc1OC	0.9	3.5	-11.4	20.9	12.0	11.4	.
S=c1nc(-c2ccc(Br)cc2)oc2c1CCCC2	-12.2	-61.9	-67.3	-102.7	-183.8	-189.8	.
Cc1onc(-c2ccccc2)c1C(=O)N(CC(C)C)c1c(N)n(CC(C)C)c(=O)[nH]c1=O	-5.9	7.3	.	-2.4	.	5.8	.
SMILES	Gli-Sufu block	Jurkat NFkB inh	KLF5 inhibitor	697 NFkB inh	aSyn 5UTR inh	Mdm2-MdmX inh	697 NFkB conf
COc1ccc(CCN2C(=O)CSC2=Nc2ccc(C(C)C)cc2)cc1OC	26.1	30.9	-7.1	-23.3	-8.4	11.6	.
Cc1ccc(NC(=S)N(CCN2CCCCC2)Cc2ccco2)cc1Cl	-10.3	-9.2	3.2	-11.9	-4.0	-8.9	.
Cn1c(=O)oc2cc(S(=O)(=O)N3CCCC(C(=O)Nc4ccccn4)C3)ccc21 (stereo not given)	3.6	18.1	5.1	7.6	4.1	18.1	.
Cc1ccc(C(=O)NNC(=O)CCCN2C(=O)/C(=C/c3ccccc3Cl)SC2=S)cc1	5.0	18.7	-9.8	44.1*	68.5*	40.4	40.8*
Cc1cc(N2CCOCC2)n2nc(C)c(-c3ccccc3)c2n1	-9.8	-23.3	-10.3	-1.0	.	1.8	.
CN(C)c1ccc(-c2nc3cc(N)ccc3o2)cc1	-33.6	-133.7	7.7	-296.5	93.4*	-62.3	-201.9
COc1ccc(NC(=O)c2cccnc2SC)cc1S(=O)(=O)N1CCCCC1	-7.7	1.0	7.2	12.6	5.0	5.4	.
S=c1[nH]nc(CSCCOc2ccccc2)o1	8.2	3.9	-22.7	-9.1	10.8	-1.8	.
CN(NS(=O)(=O)c1ccccc1)C(=O)c1ccccc1	4.8	.	.	.	.	.	.
COc1ccc(-c2cc3cc(F)ccc3cn2)cc1	-117.6	-5.6	.	-254.7	.	-143.8	-263.4
Cc1ccc(C)c(S(=O)(=O)N2CCN(C(=O)Cn3c(C(F)(F)F)nc4ccccc43)CC2)c1	-21.1	9.5	-44.1	37.0*	8.8	23.2	6.9
Nc1nn(-c2ccccc2)c(N)c1N=Nc1cccc(F)c1	-99.0	-15.2	-35.9	-232.3	-57.2	-31.1	.
COc1ccc2cc3cc(C(=O)N4CCCCCC4)oc3nc2c1	-18.4	-136.3	-12.4	-265.8	13.9	-169.1	-244.2
Cc1cccc(OC(C)C(=O)Nc2ccc3c(c2)OCCO3)c1 (stereo not given)	-18.7	.	.	.	.	.	.
OCCCNCc1ccc(N(c2ccccc2)c2ccccc2)cc1	9.3	23.3	-23.1	-3.4	-57.6	29.1	.
CCOc1ccc(C2C([N+](=O)[O-])=C(C)N(C)C(=O)N2C)cc1OC (stereo not given)	-4.7	1.7	-18.4	0.4	-16.2	9.0	.
Cc1ccccc1CNS(=O)(=O)c1c(C)[nH]c(C)c1C(=O)N1CCCCC1	40.8	-3.6	-3.7	-8.9	-2.7	-9.3	.
O=C(NCc1ccccc1)c1ccc(C(=O)N(C2CCCCC2)C2CCCCC2)cc1	13.2	24.5	-7.4	35.0*	19.5	-16.3	7.7
Cc1csc(NC(=O)/C=C/c2ccc3c(c2)OCO3)n1	-63.3	-3.8	-76.5	69.8*	38.3	-147.6	64.2*
O=C(CCCN1C(=O)/C(=C/c2ccccc2Cl)SC1=S)NNC(=O)c1ccc(Cl)cc1	17.2	19.4	10.5	60.8*	64.7*	42.4	52.1*
